Screen size: about 63,000 compounds; about 1,100 (1.7%) were called active. What follows is part of a selection rich in actives, with near analogues and random picks from the rest. Results with a measured potency or affinity are listed apart. Values without a mark were called inactive. No stated cut-off is given here; in the data, active means cytotoxicity above about 50%; inactive means the rest.

The nature of the assay: cytotoxicity in HPDE-C7 cells, cell-based, fluorescence, HTS (AID 430).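 Further: cells exposed to compound for 48 hours before viability readout; 0% = vehicle and 100% = reference cytotoxic drug.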 As to conditions: HPDE-C7 pancreatic duct cells viability, at 10 µM, active compounds read high.
Take `CNc1ccccc1-c1nc2ccccc2n(C)c1=O`: the cytotoxicity was 56.7% (active).
Regarding `CCN1CCN(CCCNC(=O)c2cc3sccc3n2CC)CC1`, the cytotoxicity was 3.8%.
Consider `CC(C)c1nc(SCc2ccccn2)c2c(=O)n(C)c(=O)n(C)c2n1`, for which the cytotoxicity was -2%.
For `CCC1CCCCN1S(=O)(=O)c1ccc(C(=O)Nc2nnc(-c3ccccc3Cl)o2)cc1` (centres undefined), the cytotoxicity was 67.6% (active).
Take `CCCCCC(=O)Nc1ccc2oc(-c3cncc(Br)c3)nc2c1`: the cytotoxicity was -3.1%.
Consider `Cc1ccc2[nH]c3c(N4CCCCCC4)ncnc3c2c1`, for which the cytotoxicity was 23.7%.
In the case of `CC(C)CCN1C(=O)CCC1(C)C(=O)NC1CCCCCC1` (centres undefined) it was -16.5%; in that of `O=C(O)c1ccc(S(=O)(=O)c2ccc3c(c2)C(=O)N(CC2CCCO2)C3=O)cc1` (centres undefined), -5.6%.
`O=C(O)C1CC(=O)N(c2ccc(F)cc2)C1` (centres undefined): the cytotoxicity was -16.5%.
In the case of `Clc1ccc(OCc2nc(-c3ccccn3)n[nH]2)cc1` it was 42.3%.
In the case of `CCCCN(CCCC)S(=O)(=O)c1ccc(C(=O)Nc2nnc(COC)o2)cc1` it was 75.3% (active).
As for `CCOC(=O)Nc1cccc(Nc2ccccc2)c1`, the cytotoxicity was 4.6%.
In the case of `COCCNC(=O)NC(=O)COC(=O)C12CC3CC(CC(NC(C)=O)(C3)C1)C2` it was -1.4%; in that of `Cc1ccc(OC(=O)CCC(=O)N2CCc3ccccc32)cc1`, 4%; in that of `O=c1c2ccccc2c(C=NCCO)c(O)n1-c1ccccc1`, 1.2%.
Take `COC(=O)c1ccc(C)c(NS(=O)(=O)c2ccc(NC(C)=O)cc2)c1`: the cytotoxicity was 20.6%.
In the case of `Cc1noc(C)c1S(=O)(=O)Nc1ccc(C(=O)N2CCc3ccccc3C2)cc1` it was -2.2%; in that of `Cc1cc(NC(=O)c2cnn3c(C(F)F)cc(-c4ccccc4)nc23)no1`, -6.1%.
In the case of `CCCCc1ccc(NC(=O)COCC)cc1` it was -12.8%; in that of `Cc1ccccc1S(=O)(=O)Cc1ccc(C(=O)N2CCN(c3ccc(F)cc3)CC2)o1`, -10%; in that of `CCOC(=O)c1ccc(NC(=O)CCc2nc(-c3ccccc3)no2)cc1`, -1.1%.
In the case of `O=C(NCc1ccccn1)c1coc(=O)c(Br)c1` it was 52.2% (active).
As for `Cc1cc(C)n2c(Br)c(CSc3nc4ccccc4o3)nc2n1`, the cytotoxicity is 3.3%.
In the case of `O=C1CC(c2ccco2)CC2=C1C1c3ccccc3C(=O)N1c1ccccc1N2` (centres undefined) it was 64.9% (active); in that of `CCn1c(SCC#N)nc2c(c1=O)C1(CCCC1)Cc1ccccc1-2`, 41.8%.
In the case of `COc1ccc(C(C#N)N2CCCCCC2)cc1OC` (centres undefined) it was 2.4%; in that of `COc1ccc(-n2c(SCCC#N)nnc2-c2cc(Cl)ccc2OC)cc1Cl`, 50.2% (active).
Regarding `CC1CCN(C(=O)c2ccc(COc3ccccc3Cl)o2)CC1`, the cytotoxicity is -8.9%.
In the case of `CC1CCc2nc(NC(=O)c3ccco3)sc2C1` (centres undefined) it was -13.6%; in that of `O=C(O)CCc1ccc(-c2cccs2)n1NC(=O)c1ccc(Cl)cc1`, 0.6%.
Turning to `Cc1c(NC(=O)c2ccc3c(c2)OCO3)cccc1-c1nc2ccccc2o1`, the cytotoxicity is -9.8%.
`Cc1ccc(SC/C(O)=C(\C#N)c2nc3ccccc3s2)cc1`: the cytotoxicity is 79.2% (active).
In the case of `O=C(CN1CCC(NC(=O)c2ccc(F)cc2)CC1)NCc1ccccc1F`, the cytotoxicity was -5.6%.
In the case of `CCOC(=O)c1sc2nc(NC(=O)C3CCCCC3)sc2c1C` it was 66.7% (active); in that of `O=C(Cn1cnc2ccccc2c1=O)OCC(=O)c1ccc2c(c1)OCCO2`, 3%.
In the case of `CCCCNC(=O)NCC(=O)Nc1ccc(F)c(F)c1` it was -4%.
`Cn1c(=O)[nH]c(=O)c2c1nc(N1CCOCC1)n2CC(O)COc1ccccc1` (centres undefined): the cytotoxicity was -10.9%.
On to `O=C(CSc1nnnn1-c1ccccc1)CSc1nnnn1-c1ccccc1`, for which the cytotoxicity was -2.1%.
In the case of `COC(=O)C1=C(C)N(c2ccc(Cl)c(Cl)c2)C(=O)C1`, the cytotoxicity was 84.2% (active).
For `O=c1c2c3nc4ccccc4nc3n(-c3ccc4c(c3)OCCO4)c2ncn1CC1CCCO1` (centres undefined), the cytotoxicity was 0.3%.
For the compound `N#Cc1c(N)nc2c(c1N)CC(=O)N2c1ccccc1-c1ccccc1`, the cytotoxicity was 0.1%.
Consider `Cn1c(NCCO)nc2c(c1=O)C1(CCCCC1)Cc1ccccc1-2`, for which the cytotoxicity is 8.3%.
Regarding `Nc1c(C(=O)NCC2CCCO2)c2nc3ccccc3nc2n1-c1ccccc1` (centres undefined), the cytotoxicity was 11.1%.
Take `O=c1c2ccccc2c(/C=N/c2ncn[nH]2)c(O)n1Cc1ccccc1`: the cytotoxicity is 5.2%.
As to `Cc1cc(C)cc(N2C(=O)C3C4C=CC(C4)C3C2=O)c1` (centres undefined), the cytotoxicity was -5.5%.
For `CSc1ncc(Cl)c(C(=O)Nc2ccc(S(=O)(=O)N3CCOCC3)cc2)n1`, the cytotoxicity was 7.9%.
As to `COc1ccc(OC)c(Nc2nc(-c3cccs3)cs2)c1`, the cytotoxicity was 44%.
`CCOCCCn1c(=S)[nH]c2cc(C(=O)NCCN(CC)CC)ccc2c1=O`: the cytotoxicity was 1.7%.
In the case of `CCCc1cc(C(=O)Nc2sc3c(c2C#N)CCC3)no1` it was 5.7%.
In the case of `CC(OC1=CC(=O)CCC1)C(=O)c1ccccc1` (centres undefined) it was -4.7%.
In the case of `COC(=O)CSC1=C(C#N)C(c2ccc(F)cc2)CC(=O)N1` (centres undefined), the cytotoxicity is 10.1%.
In the case of `Clc1ccccc1-c1nnn(Cc2ccc(-c3nn[nH]n3)cc2)n1` it was -10.8%.
In the case of `COc1cc(NC(=O)c2ccc(COc3ccccc3Br)o2)cc(OC)c1OC` it was 56.6% (active); in that of `CCOC(=O)c1[nH]c2c(c1C)C(=O)CC(c1ccc(OC)c(OC)c1)C2` (centres undefined), -13.8%; in that of `N#Cc1cn(CC(=O)O)c2ccccc12`, -15.5%.
Regarding `Cc1nnc(C)n1/N=C/c1cc(Br)cc(Br)c1O`, the cytotoxicity is 79.9% (active).
In the case of `CSc1ccccc1NC(=O)c1cnc2scc(C)n2c1=O` it was -4.8%.
As to `Cc1ccc(C2C=C(c3ccccc3OC(F)F)Nc3ncnn32)cc1` (centres undefined), the cytotoxicity is -8.7%.
In the case of `COCCNC(=O)c1ccccc1NC(=O)c1ccc(OC)c(OC)c1` it was -2.2%; in that of `COc1ccc(C2C(C#N)=C(C)NC3=C2C(=O)c2ccccc23)cc1` (centres undefined), 55.2% (active).
For `CCN(CC)c1ccc2c(C)c(-c3ccc(N)cc3)c(=O)oc2c1`, the cytotoxicity is 11%.
For `CCOC(=O)C(C)Oc1cccc2c(=O)n(CC(=O)NCc3ccc4c(c3)OCO4)ccc12` (centres undefined), the cytotoxicity was 53% (active).
In the case of `CC(=O)NC(Cc1c[nH]c2ccccc12)C(=O)N1CCc2ccccc2C1` (centres undefined) it was 4.8%.
In the case of `CC(=O)Nc1ccc(S(=O)(=O)N(CC(=O)O)Cc2ccccc2)cc1` it was -8.5%.

The values are drawn from PubChem BioAssay AID430 (Sanford-Burnham Center for Chemical Genomics, 2006).
